# According to PubChem BioAssay:
# The source made the active and inactive calls. How the calls were made is not given here.
# System: Aerobactin synthetase IucA (Klebsiella pneumoniae hvKP1)
# Experiment: IucA enzyme inhibition, primary screen, biochemical, Spectrum library (AID 1346200);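 further: 100% = wells without compound and 0% = wells lacking enzyme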
# Settings: malachite green pyrophosphate, A620, at 8 µM, stronger effect = lower value
row,SMILES,activity remaining
1,Cc1cc(NS(=O)(=O)c2ccc(N)cc2)no1,110% (inactive)
2,C=C1CC[C@H](O)C/C1=C/C=C1\CCC[C@]2(C)C([C@H](C)/C=C/[C@H](C)C(C)C)CC[C@@H]12 (some centres not stated),107% (inactive)
3,NC(=O)c1ccc[n+]([C@@H]2O[C@H](COP(=O)([O-])OP(=O)(O)OC[C@H]3O[C@@H](n4cnc5c(N)ncnc54)[C@H](OP(=O)(O)O)[C@@H]3O)[C@@H](O)[C@H]2O)c1,101% (inactive)
4,CC1(O)CC2C(CC1O)C2(C)C (configuration not stated),125% (inactive)
5,COC(=O)C(O)c1ccccc1 (configuration not stated),108% (inactive)
6,Nc1ccc(S(=O)(=O)c2ccc(N)cc2)cc1,109% (inactive)
7,C/C=C/c1ccc(OC)cc1,98.6% (inactive)
8,CC1(C)CC2C1CC[C@]1(C)CCC3C(C(=O)O)CC(=O)O[C@@]32C1 (some centres not stated),92.5% (inactive)
9,CC(C)/C(O)=C1/C(=O)O[C@@H](c2ccoc2)[C@]2(C)C(O)[C@@H](O)[C@@]34OC5(C)OC67CC(C)(C(O)[C@]6(O)[C@@H](O)[C@]3(O5)C12)[C@H](CC(=O)O)[C@]74C (some centres not stated),92.7% (inactive)
10,Oc1c(Br)cc(Br)c2cccnc12,113% (inactive)
11,O=C(O)[C@H]1/C(=C/CO)O[C@@H]2CC(=O)N21,112% (inactive)
12,C=C[C@@H](C1=CC(=O)C(OC)=C(OC)C1=O)c1ccccc1,128% (inactive)
13,CC(O)(P(=O)(O)O)P(=O)(O)O,119% (inactive)
14,NS(=O)(=O)c1cc(C2(O)NC(=O)c3ccccc32)ccc1Cl (configuration not stated),117% (inactive)
15,OC[C@H]1O[C@@H](O[C@H]2[C@H](O)[C@@H](O)[C@@H](O)O[C@@H]2CO)[C@H](O)[C@@H](O)[C@@H]1O,107% (inactive)
16,CN1C2CC[C@@H]1CC(OC(=O)[C@H](CO)c1ccccc1)C2 (some centres not stated),102% (inactive)
17,Oc1cccc(O)c1,116% (inactive)
18,CCc1ccc2c(O)c3c(cc2c1C(=O)OC)C(=O)c1c(O)ccc(O)c1C3=O,115% (inactive)
19,CCC(/C=C/[C@@H](C)[C@H]1CCC2C3CC=C4C[C@@H](O)CC[C@]4(C)C3CC[C@@]21C)C(C)C (some centres not stated),101% (inactive)
20,CCC[C@@H]1C[C@@H](C(=O)N[C@@H](C2O[C@H](SC)[C@H](O)[C@@H](O)[C@H]2O)[C@H](C)Cl)N(C)C1 (some centres not stated),77.4% (inactive)
21,C=CCS(=O)C[C@H](N)C(=O)O (some centres not stated),125% (inactive)
22,CC1(C)C(=O)[C@@H]2C[C@@]3(O)C4=CC(=O)O[C@@H](c5ccoc5)[C@]4(C)CCC3C(C)(C2=O)[C@H]1CC(=O)O (some centres not stated),98.2% (inactive)
23,CCOc1ccc(NC(C)=O)cc1,97.1% (inactive)
24,CC1=C(C(=O)O)N2C(=O)[C@@H](NC(=O)[C@H](N)C3=CCC=CC3)C2SC1 (some centres not stated),103% (inactive)
25,COc1ccc(-c2cc(C(F)F)nn2-c2ccc(S(N)(=O)=O)cc2)cc1F,123% (inactive)
26,CCCCN1CCCCC1C(=O)Nc1c(C)cccc1C (configuration not stated),103% (inactive)
27,CC1=C(/C=C/C(C)=C/C=C/C(C)=C/C=C/C=C(C)/C=C/C=C(C)/C=C/C2=C(C)C(=O)C(O)CC2(C)C)C(C)(C)CC(O)C1=O (configuration not stated),109% (inactive)
